The test relates to FGFR4. To be noted: Compound Concentration (nM):1000.
`COc1cc(N2CCN(C(C)C)CC2)ccc1Nc1nc(Nc2ccc(F)cc2C(=O)NC[C@@H](O)CO)c2cc[nH]c2n1` [GSK1392956A]: the “Percent Control” value is 95%. For `Cl.c1ccc(Cc2nc3ccc(Nc4ncnc5ccccc45)cc3[nH]2)cc1` [GR269666A], the “Percent Control” value is 100%. As for `C[C@@H](Oc1cc(-n2cnc3ccc(OC4CCN(C)CC4)cc32)sc1C(N)=O)c1ccccc1Cl` [GSK579289A], the figure is 79%.

Consider `CC1=C(C(=O)Nc2ccc3[nH]ncc3c2)C(c2ccc(Cl)c(Cl)c2)CC(=O)N1` (stereo not shown) [GSK299115A], for which the “Percent Control” value was 57%. As to `COc1cccc(-n2ncc3c(N/N=C/c4ccncc4)ncnc32)c1` [GW784752X], the “Percent Control” value is 100%.

As for `COc1cc2ncnc(Nc3ccc4c(cnn4Cc4ccccc4)c3)c2cc1OC.Cl` [GW282449A], the “Percent Control” value was 100%. Then `Cl.O=C(Nc1ccc(Oc2ccc3[nH]c(NC(=O)c4ccco4)nc3c2)cc1)Nc1cc(C(F)(F)F)ccc1F` [GW683134A], with 100%; and `CC(C)COC(=O)c1ccc2c(c1)/C(=C/Nc1ccc(S(N)(=O)=O)cc1)C(=O)N2` [GW416981X], with 100%. Then `COc1ccc2[nH]c3c4[nH]c5ccc(OC)cc5c4c4c(c3c2c1)C(=O)NC4=O` [GW296115X], with 85%. Then `COc1ccc2c(-c3ccnc(Nc4cccc(OC(F)(F)F)c4)n3)cnn2n1` [GW810372X], with 100%; and `COc1ccc2cc(-c3c(-c4ccncc4)nc(-c4ccc(S(C)(=O)=O)cc4C)n3C)ccc2c1` [SB-633825], with 85%; and `O=C1Nc2ccc(C(=O)c3ccco3)cc2C1=Cc1cc(Cl)c(O)c(Cl)c1` [GW406108X], with 100%. As to `CCS(=O)(=O)c1ccc(OC)c(Nc2ncc(-c3cccc(F)c3)o2)c1` [GW621970X], the “Percent Control” value is 87%.

Source of the values: PMC7826789 (International Journal of Molecular Sciences, 2021).
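Note: KINOMEscan scanMAX binding as percent activity remaining versus control; lower means stronger binding.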
